Where “and” joins values, the source holds several entries; their conditions need not be identical. Equal entries are not always repeated. Records with an inconclusive call do not appear. A structure can be active in one record and inactive in another. Calls of active or inactive are those of the source. The call rests on the fitted dose curve; in most records, active means well fitted inhibition curve with a large enough effect in the repeat runs; inconclusive means weak or mixed curves; inactive means no such curve, though single readings can be large or run the other way.
molecular target: Cytochrome P450 2D6 (Homo sapiens) (UniProt P10635); assay: Cytochrome P450 Family 2 Subfamily D Member 6 (CYP2D6) small molecule antagonists: luciferase reporter qHTS assay (AID 1671196); conditions: P450-Glo CYP2D6 enzyme assay, luciferin luminescence, 1 h; series mostly up to 115 µM; activity change, negative = inhibition: at the top concentration; further: nearly all actives have a fitted effect of over 50% in size
Description: U.S. Tox21 Program National Center for Advancing Translational Sciences [NCATS] U.S. Environmental Protection Agency [EPA] National Institutes of Environmental Health Sciences [NIEHS] National Toxicology Program [NTP] U.S. Food and Drug Administration [FDA] Tox21 Assay Overview: Cytochrome P450 (CYP) enzymes are membrane-bound hemeproteins that play a key role in metabolism of drugs and xenobiotics. Evaluation of the effect of chemicals on CYP isozymes is useful to minimize the adverse drug reactions and toxicities in drug development process. Tox21 chemicals were tested for their effect on CYP enzyme activities by using P450-Glo (TM) screening systems (Promega Corporation, Madison, WI). These systems provide a luminescent method containing proluciferin substrates and are converted to luciferin products by CYP isozymes. The luciferin products formed are detected with a luciferin detection reagent, and the amount of light produced is proportional to CYP activity. P450-Glo (TM) CYP2D6 screening system (Catalog. No. V9890) was used to detect the compounds that interfere in CYP2D6 activity.
Tox21 Assay Protocol Summary: Two ul of enzyme-substrate mix was dispensed into medium binding white/solid 1536-well plates (Greiner Bio-One North America Inc., Monroe, NC) using a BioRaptr Flying Reagent Dispenser (FRD, Beckman Coulter, Brea, CA). […] The assay plates were incubated at room temperature for 10 min. Then 2 ul of NADPH regeneration solution was added to each well of the assay plates using an FRD and incubated at room temperature for 1 h. The reaction was stopped by adding 4 ul of detection reagent using an FRD and after 20 min incubation at room temperature the luminescence signal was measured using a ViewLux plate reader (Perkin Elmer, Shelton, CT). Data were expressed as relative luminescence units.
On the % scale 0 is the no-effect control and ±100 the full control effect; potency means the concentration at half of the fitted maximal effect.

Chain of Cytochrome P450 2D6 (Homo sapiens) (P10635 whole entry, looked up): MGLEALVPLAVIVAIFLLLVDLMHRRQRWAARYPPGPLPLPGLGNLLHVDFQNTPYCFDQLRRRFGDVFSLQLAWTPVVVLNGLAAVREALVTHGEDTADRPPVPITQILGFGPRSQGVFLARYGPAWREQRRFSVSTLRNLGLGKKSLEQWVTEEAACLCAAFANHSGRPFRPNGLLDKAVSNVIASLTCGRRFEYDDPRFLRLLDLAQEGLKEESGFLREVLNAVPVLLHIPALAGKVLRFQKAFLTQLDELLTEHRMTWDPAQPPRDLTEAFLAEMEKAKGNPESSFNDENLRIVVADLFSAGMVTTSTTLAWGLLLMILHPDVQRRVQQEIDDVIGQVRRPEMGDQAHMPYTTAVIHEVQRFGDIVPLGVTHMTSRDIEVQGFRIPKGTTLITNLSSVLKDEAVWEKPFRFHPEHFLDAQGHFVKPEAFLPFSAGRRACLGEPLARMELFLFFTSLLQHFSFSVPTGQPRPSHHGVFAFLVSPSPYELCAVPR

Compound	Potency	activity change, negative = inhibition
N#Cc1ccc(C2CCCc3cncn32)cc1 (stereo not given)	12.7 µM (active)	
CN1CC(=O)NC1=N		-3.69% [at 53 µM] (inactive)
Cc1ccc(C#N)cc1		-13.6% (inactive)
CCOC(=O)c1cccc(N)c1		-8.49% [at 53 µM] (inactive)
CCSC(=O)N(CC(C)C)CC(C)C		1.77% (inactive)
NC(=O)c1ccc([N+](=O)[O-])cc1		-15.6% (inactive)
CC(C)(O)C#CC(C)(C)O		1.02% (inactive)
CN1CCCC1		-2.19% (inactive)
CCOC(=O)c1ccc(C)cc1		-10.1% (inactive)
O=C(O)CNC(=O)c1ccc([N+](=O)[O-])cc1		-11.1% (inactive)
CC(=O)OCC(=O)[C@@]1(O)CC[C@H]2[C@@H]3CCC4=CC(=O)CC[C@]4(C)[C@H]3C(=O)C[C@@]21C	2.45 µM (active)	
NCCCNCCSP(=O)(O)O		-0.545% [at 10.5 µM] (inactive)
CC(C)=CCCC(C)CC(=O)O (stereo not given)		-6.81% (inactive)
CN(C)CCCNCCCN(C)C	20 µM (active)	
CC(C[N+](C)(C)C)OC(N)=O (stereo not given)		-7.48% [at 53 µM] (inactive)
Cc1cc(O)cc2c1O[C@](C)(CCC[C@H](C)CCC[C@H](C)CCCC(C)C)CC2		-1.03% [at 53 µM] (inactive)
CC(C)OC(=O)c1ccccc1		-23.9% (inactive)
CCCN(CCC)CCc1cccc2c1CC(=O)N2	0.977 µM (active)	
NC(CSCC(=O)O)C(=O)O (stereo not given)		-18.4% [at 53 µM] (inactive)
CCCCCOC(=O)CCCCC		-6.23% (inactive)

Compound	Potency	activity change, negative = inhibition
CN1N=C(C(N)=O)CCC1=O		3.23% [at 53 µM] (inactive)
Cc1cnc(NS(=O)(=O)c2ccc(N)cc2)nc1		1.42% [at 53 µM] (inactive)
COCCCOCCCOC		-3.49% (inactive)
OCCOc1ccc(OCCO)cc1		0.392% (inactive)
COC(=O)c1ccc(C)cc1C1=NC(C)(C(C)C)C(=O)N1 (stereo not given)		-12.6% (inactive)
C=CCOCC(CC)(CO)COCC=C		-8.25% (inactive)
COc1ccc2c(c1)CCCC2=O		1.48% [at 53 µM] (inactive)
CC(C)(c1ccc(O)cc1)c1ccc(O)cc1	inactive and 64.4 µM (active)	
Nc1cc(=O)[nH]c(N)n1		-3.81% [at 53 µM] (inactive)
CCCCCCCCCCCCN(CCCCCCCCCCCC)CCCCCCCCCCCC		1.13% (inactive)
OCCCC1CCCCC1		-0.225% (inactive)
COc1ccccc1OCC(O)CN1CCN(CC(=O)Nc2c(C)cccc2C)CC1 (stereo not given)	13.8 µM (active)	
C1CN(CCOCCN2CCOCC2)CCO1		1.57% (inactive)
CC(C)(CC(=O)O)C(=O)O		-7.23% (inactive)
NC(=O)COCCN1CCN(C(c2ccccc2)c2ccc(Cl)cc2)CC1 (stereo not given)		-17.4% [at 53 µM] (inactive)
Cc1c(NC(C)C)c(=O)n(-c2ccccc2)n1C		-13.2% [at 53 µM] (inactive)
CC(=O)N(CC(O)CO)c1c(I)c(C(=O)NCCO)c(I)c(C(=O)NCC(O)CO)c1I (stereo not given)		-1.44% [at 53 µM] (inactive)
C=C[Si](OC(=C)C)(OC(=C)C)OC(=C)C		-23.3% (inactive)
ClC(Cl)(Br)Br	39.2 µM (active)	
O=S(O)CO		-0.11% (inactive)

— PubChem BioAssay (Tox21)
